These results are taken from PubChem BioAssay.

Activity calls are given as the source filed them.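 The calls were made as follows, unless noted: active = compound that reduces growth-factor-driven endothelial tube area in a mixed cell culture, no cutoff stated; inactive = the rest.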

Test [1] in a line: Wnt pathway potentiators raising nuclear beta-catenin – imaging, WNT3A-conditioned medium, mouse C2C12, NPC library, primary screen (AID 1117326; in the data active = nuclear beta-catenin stimulation mostly above about 4.2%, no sharp cut-off; inactive = mostly below about 10%; also: reference of the scale not given here). As to conditions: stronger effect = higher value.
Test [2] is described as follows: stimulators of insulin release from INS-1E, primary screen, cell-based, 5 mM glucose, NPC library (AID 1117329;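 active = compound raises insulin release from rat beta cells at 5 mM glucose, no numeric limit stated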; also: reference of the scale not given here). As to conditions: rat INS-1E insulin secretion, at 10 µM, stronger effect = higher value.
A short description of test [3]: growth inhibition of GSK3B-pretreated HCT116 cells – cell-based, CellTiter-Glo, 0.2 to 20 µM (AID 1117336;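 active = compounds lowering colon cancer cell viability after pretreatment blocking the GSK3B kinase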). The conditions noted are these: HCT116 viability after GSK3B inhibitor, at 20 µM, stronger effect = higher value. In general terms: In ATP-based viability assays light output follows the ATP content of the culture.
The nature of test [4]: inhibition of endothelial tube formation, primary screen, imaging, VEGF stimulated, CD31 staining, tube area, NPC library (AID 1117340). The conditions noted are these: VEGF-stimulated ADSC/ECFC co-culture, at 10 µM, stronger effect = higher value.
Test [5] in a line: GLP1 release stimulators, primary, NCI-H716, NPC library (AID 1117341;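 active = compound raises GLP1 secretion from the human gut endocrine cells, with no numeric limit stated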; also: reference of the scale not given here). As to conditions: NCI-H716 cells, at 10 µM, stronger effect = higher value.
The nature of test [6]: HCT116 colon cancer cell growth inhibition, primary screen, CellTiter-Glo luminescence, NPC library (AID 1117342;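 active = compounds that lower survival of HCT116 colon cancer cells in the luminescence readout, no numeric limit stated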). The conditions noted are these: at 20 µM (top of the series).
The nature of test [7]: reduced SW480 viability measured with CellTiter-Glo, NPC library, primary (AID 1117343;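 active = compounds that lower viability of the colon cancer cells in the luminescence readout, with no numeric limit stated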). The conditions noted are these: CellTiter-Glo luminescence; at 20 µM (top of the series).
Test [8] in a line: NPC library primary testing for decreased DLD-1 cell viability via CellTiter-Glo (AID 1117346;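 active = compounds that lower survival of DLD-1 colon cancer cells in the luminescence readout, no cutoff given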). As to conditions: DLD-1 viability, CellTiter-Glo luminescence; at 20 µM (top of the series).

Consider `CCOC(=O)OCC/C(SC(=O)OCC)=C(\C)N(C=O)Cc1cnc(C)nc1N`, for which the nuclear beta-catenin stimulation in test [1] (at 10 µM) was 1.8% (inactive); in test [1] (stimulation, at 2 µM), 0.3%. The insulin secretion stimulation in test [2] was 1.5% (inactive). Also, in test [3], the viability decrease is 2.5% (inactive). Further, in test [4], the tube area decrease was -11% (inactive). Further, the GLP1 secretion stimulation in test [5] is 2.9% (inactive). In addition, the inhibition of viability in test [6] is -0.4% (inactive). Further, the viability decrease (inhibition) in test [7] was -22.7% (inactive); in test [8], -10.1% (inactive).
For the molecule `CCCCOCCOC(=O)c1cccnc1`, the nuclear beta-catenin stimulation in test [1] (at 10 µM) is 1.3% (inactive); in test [1] (stimulation, at 2 µM) it was -0.3%. Besides, the insulin secretion stimulation in test [2] was 2.6% (inactive). Further, the viability decrease in test [3] was -29.5% (inactive). Further, in test [4], the tube area decrease was 1.8% (inactive). In test [5], the GLP1 secretion stimulation is 2.3% (inactive). In test [6], the inhibition of viability is -11.9% (inactive). The viability decrease (inhibition) is 18.6% (inactive) in test [7] and -20.5% (inactive) in test [8].
With `COc1cc2c(cc1OC)C(C(C(=O)N(CCc1ccc(OC)c(OC)c1OC)CCc1ccc(OC)c(OC)c1OC)c1ccccc1)=NCC2` (stereo unspecified), the nuclear beta-catenin stimulation in test [1] (at 10 µM) was 4.4% (inactive); in test [1] (stimulation, at 2 µM), 8.3%. For the same molecule, in test [2], the insulin secretion stimulation was -0.9% (inactive). Further, the viability decrease in test [3] is 74.1% (active). The tube area decrease in test [4] is 20.6% (inactive). In test [5], the GLP1 secretion stimulation is 4.1% (inactive). For the same molecule, in test [6], the inhibition of viability was 83.5% (active). For the same molecule, the viability decrease (inhibition) is 87.9% (active) in test [7] and 69.8% (active) in test [8].
Regarding `C[C@@H](O)[C@H]1C(=O)N2C(C(=O)O)=C([C@H]3CCCO3)S[C@H]12`, the nuclear beta-catenin stimulation in test [1] (at 10 µM) is 0.5% (inactive); in test [1] (stimulation, at 2 µM), 0.5%. The insulin secretion stimulation in test [2] was -1.8% (inactive). Further, the viability decrease in test [3] is 13.8% (inactive). The tube area decrease in test [4] was -11.6% (inactive). In addition, the GLP1 secretion stimulation in test [5] was 1.1% (inactive). Besides, the inhibition of viability in test [6] was 3.4% (inactive). In addition, the results for the viability decrease (inhibition) in test [7] and in test [8] were 34.6% (inactive) and 11.2% (inactive), respectively.
As for `CCCCCCCCCCCCCCCC[N+](C)(C)CC`, the nuclear beta-catenin stimulation in test [1] (at 10 µM) was 13.3% (inactive); in test [1] (stimulation, at 2 µM) it was 9.2%. The insulin secretion stimulation in test [2] was 0.7% (inactive). In addition, the viability decrease in test [3] was 99% (active). Further, the tube area decrease in test [4] is 106% (active). Further, the GLP1 secretion stimulation in test [5] was 20.2% (active). Further, the inhibition of viability in test [6] was 99.1% (active). Also, the viability decrease (inhibition) in test [7] is 102% (active); in test [8], 101% (active).
`C[C@]12C=CC(=O)C=C1[C@@H](F)C[C@@H]1[C@@H]2[C@@H](O)C[C@@]2(C)[C@H]1CC[C@]2(O)C(=O)CO`: the nuclear beta-catenin stimulation in test [1] (at 10 µM) was -1.5% (inactive); in test [1] (stimulation, at 2 µM), -0.6%. For the same molecule, the insulin secretion stimulation in test [2] was 0.8% (inactive). Moreover, in test [3], the viability decrease is -14.4% (inactive). Moreover, the tube area decrease in test [4] was 11.3% (inactive). In addition, the GLP1 secretion stimulation in test [5] was -2.3% (inactive). For the same molecule, the inhibition of viability in test [6] was 5% (inactive). The viability decrease (inhibition) is 19.5% (inactive) in test [7] and -6.1% (inactive) in test [8].
`O=C(CS)Nc1ccccc1`: the nuclear beta-catenin stimulation in test [1] (at 10 µM) was 0.5% (inactive); in test [1] (stimulation, at 2 µM), -0.2%. Moreover, in test [2], the insulin secretion stimulation is 6.4% (inactive). Moreover, in test [3], the viability decrease is -38.2% (inactive). Moreover, the tube area decrease in test [4] is 4.3% (inactive). Also, the GLP1 secretion stimulation in test [5] is -2.3% (inactive). For the same molecule, in test [6], the inhibition of viability is -19.3% (inactive). Further, the viability decrease (inhibition) in test [7] is -2.4% (inactive); in test [8] it was -12.9% (inactive).
Consider `CCN(CC)S(=O)(=O)c1ccc(C(=O)O)cc1`, for which the nuclear beta-catenin stimulation in test [1] (at 10 µM) was 1.6% (inactive); in test [1] (stimulation, at 2 µM), 0.7%. Also, the insulin secretion stimulation in test [2] was -2.1% (inactive). Also, in test [3], the viability decrease is -8.6% (inactive). For the same molecule, the tube area decrease in test [4] was 8.6% (inactive). In test [5], the GLP1 secretion stimulation is -3.2% (inactive). Moreover, in test [6], the inhibition of viability was -14.7% (inactive). The figures for the viability decrease (inhibition) in test [7] and in test [8] were 40% (inactive) and 7.45% (inactive), respectively.
In the case of `Nc1c(I)cc(I)c(C(=O)N(CCC(=O)O)c2ccccc2)c1I`, the nuclear beta-catenin stimulation was 1.2% (inactive) in test [1] (at 10 µM) and -0.2% in test [1] (stimulation, at 2 µM). Moreover, in test [2], the insulin secretion stimulation was 1.9% (inactive). The viability decrease in test [3] is -9.8% (inactive). Besides, the tube area decrease in test [4] was -5.2% (inactive). Also, the GLP1 secretion stimulation in test [5] is -5.3% (inactive). Further, the inhibition of viability in test [6] is -9.4% (inactive). For the same molecule, the viability decrease (inhibition) was 7.8% (active) in test [7] and -9.8% (inactive) in test [8].
Consider `OC(C#CCN1CCCC1)(c1ccccc1)c1ccccc1`, for which the nuclear beta-catenin stimulation in test [1] (at 10 µM) is 1.6% (inactive); in test [1] (stimulation, at 2 µM) it was 0.1%. For the same molecule, the insulin secretion stimulation in test [2] was 4.7% (inactive). Moreover, in test [3], the viability decrease was 20.5% (inactive). In test [4], the tube area decrease was 11.1% (inactive). Moreover, the GLP1 secretion stimulation in test [5] is 5.5% (inactive). The inhibition of viability in test [6] is 21.4% (inactive). The viability decrease (inhibition) in test [7] was 9.7% (inactive); in test [8] it was -4.2% (inactive).
For `Cc1[nH]cnc1-c1ccc(Cl)cc1`, the nuclear beta-catenin stimulation was 1.4% (inactive) in test [1] (at 10 µM) and 1% in test [1] (stimulation, at 2 µM). In addition, the insulin secretion stimulation in test [2] was 0.25% (inactive). Moreover, the viability decrease in test [3] is 11.7% (inactive). In addition, the tube area decrease in test [4] was -1.2% (inactive). Moreover, the GLP1 secretion stimulation in test [5] was 0.1% (inactive). In test [6], the inhibition of viability was 17% (inactive). Besides, the viability decrease (inhibition) in test [7] is -17.6% (inactive); in test [8] it was 3.8% (inactive).
For the molecule `C/C(=N\O)c1ccc(OCC(=O)N2CCCCC2)cc1`, the nuclear beta-catenin stimulation in test [1] (at 10 µM) was 0.1% (inactive); in test [1] (stimulation, at 2 µM), -1.1%. Moreover, the insulin secretion stimulation in test [2] is 3.05% (inactive). For the same molecule, the viability decrease in test [3] was 17.3% (inactive). The tube area decrease in test [4] is -6.2% (inactive). The GLP1 secretion stimulation in test [5] is 0.1% (inactive). Further, the inhibition of viability in test [6] was 13.8% (inactive). Also, the viability decrease (inhibition) in test [7] was -2.5% (inactive); in test [8], -0.4% (inactive).
Consider `OCC(O)CS` (stereo unspecified), for which the nuclear beta-catenin stimulation is -0.5% (inactive) in test [1] (at 10 µM) and 0.8% in test [1] (stimulation, at 2 µM). For the same molecule, the insulin secretion stimulation in test [2] is 0.7% (inactive). Besides, the viability decrease in test [3] is -84.2% (inactive). Moreover, the tube area decrease in test [4] is 27.8% (inactive). Also, in test [5], the GLP1 secretion stimulation was 0.4% (inactive). Moreover, in test [6], the inhibition of viability is 6.77% (inactive). Also, the results for the viability decrease (inhibition) in test [7] and in test [8] were -24% (inactive) and -8.2% (inactive), respectively.
Regarding `Cc1cn([C@H]2C[C@H](F)[C@@H](CO)O2)c(=O)[nH]c1=O`, the nuclear beta-catenin stimulation in test [1] (at 10 µM) was 9.9% (inactive); in test [1] (stimulation, at 2 µM), 3.4%. Moreover, the insulin secretion stimulation in test [2] was 0.2% (inactive). Besides, the viability decrease in test [3] is -4.5% (inactive). The tube area decrease in test [4] was 20.7% (inactive). Further, the GLP1 secretion stimulation in test [5] is -4.5% (inactive). Further, the inhibition of viability in test [6] is 1.4% (inactive). The results for the viability decrease (inhibition) in test [7] and in test [8] were -3.5% (inactive) and -8.7% (inactive), respectively.
